# Experimental data: ChEMBL document CHEMBL2218924, “A broad activity screen in support of a chemogenomic map for kinase signalling research and drug discovery” (Biochem J, 2013); call rule not given here
# Key:
# [1] = target: T1, Serine/threonine-protein kinase haspin (Homo sapiens) (UniProt Q8TF76); conditions: at 1 µM
# T1 sequence (whole entry): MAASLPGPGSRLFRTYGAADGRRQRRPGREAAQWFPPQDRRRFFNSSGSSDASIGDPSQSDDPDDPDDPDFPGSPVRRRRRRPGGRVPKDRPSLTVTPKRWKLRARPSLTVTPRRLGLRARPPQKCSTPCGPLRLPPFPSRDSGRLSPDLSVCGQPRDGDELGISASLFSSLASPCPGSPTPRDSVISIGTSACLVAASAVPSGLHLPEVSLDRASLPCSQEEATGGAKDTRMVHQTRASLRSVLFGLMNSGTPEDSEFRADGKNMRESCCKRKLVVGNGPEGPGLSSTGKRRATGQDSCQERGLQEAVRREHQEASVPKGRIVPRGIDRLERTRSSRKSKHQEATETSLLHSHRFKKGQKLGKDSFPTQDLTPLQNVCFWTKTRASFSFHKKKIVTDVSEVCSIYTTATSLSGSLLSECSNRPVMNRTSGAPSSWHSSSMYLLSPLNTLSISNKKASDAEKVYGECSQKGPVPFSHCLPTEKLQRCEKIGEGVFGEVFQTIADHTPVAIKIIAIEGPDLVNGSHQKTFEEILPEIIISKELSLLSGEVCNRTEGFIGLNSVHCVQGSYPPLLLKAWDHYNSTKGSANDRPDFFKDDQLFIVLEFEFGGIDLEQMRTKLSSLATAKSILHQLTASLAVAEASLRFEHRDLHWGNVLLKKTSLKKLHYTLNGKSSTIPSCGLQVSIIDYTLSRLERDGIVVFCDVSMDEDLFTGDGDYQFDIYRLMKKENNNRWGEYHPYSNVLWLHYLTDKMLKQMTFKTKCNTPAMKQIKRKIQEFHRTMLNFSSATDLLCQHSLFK
# [2] = target: T1, Serine/threonine-protein kinase haspin (Homo sapiens); conditions: at 10 µM
# [3] = target: Tyrosine-protein kinase HCK (Homo sapiens) (UniProt P08631); conditions: at 1 µM
# Sequence of Tyrosine-protein kinase HCK (Homo sapiens) (P08631 2-526 limits assumed): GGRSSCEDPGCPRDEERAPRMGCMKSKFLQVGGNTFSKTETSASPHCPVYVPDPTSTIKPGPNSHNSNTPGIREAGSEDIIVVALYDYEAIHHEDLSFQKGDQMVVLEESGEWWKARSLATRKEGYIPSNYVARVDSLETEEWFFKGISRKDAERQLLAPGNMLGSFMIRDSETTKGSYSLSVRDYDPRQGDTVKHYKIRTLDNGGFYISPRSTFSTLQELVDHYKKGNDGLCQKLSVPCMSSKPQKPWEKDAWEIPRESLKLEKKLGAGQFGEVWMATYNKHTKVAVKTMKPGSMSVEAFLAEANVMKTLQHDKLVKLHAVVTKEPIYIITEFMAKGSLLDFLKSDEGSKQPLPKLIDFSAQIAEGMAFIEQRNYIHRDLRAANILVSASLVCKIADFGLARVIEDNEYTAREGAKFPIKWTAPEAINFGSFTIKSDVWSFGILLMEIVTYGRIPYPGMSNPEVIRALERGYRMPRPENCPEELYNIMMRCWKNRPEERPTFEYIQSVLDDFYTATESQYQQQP
# [4] = target: Tyrosine-protein kinase HCK (Homo sapiens) (UniProt P08631); conditions: at 10 µM
# [5] = target: Tyrosine-protein kinase HCK (Homo sapiens) (UniProt P08631); conditions: at 1 µM; remark: listed apart in the source
# [6] = target: Tyrosine-protein kinase HCK (Homo sapiens) (UniProt P08631); conditions: at 10 µM; remark: listed apart in the source
# [7] = target: Insulin-like growth factor 1 receptor (Homo sapiens) (UniProt P08069); conditions: at 1 µM
# Sequence of Insulin-like growth factor 1 receptor (Homo sapiens) (P08069 31-736 limits assumed): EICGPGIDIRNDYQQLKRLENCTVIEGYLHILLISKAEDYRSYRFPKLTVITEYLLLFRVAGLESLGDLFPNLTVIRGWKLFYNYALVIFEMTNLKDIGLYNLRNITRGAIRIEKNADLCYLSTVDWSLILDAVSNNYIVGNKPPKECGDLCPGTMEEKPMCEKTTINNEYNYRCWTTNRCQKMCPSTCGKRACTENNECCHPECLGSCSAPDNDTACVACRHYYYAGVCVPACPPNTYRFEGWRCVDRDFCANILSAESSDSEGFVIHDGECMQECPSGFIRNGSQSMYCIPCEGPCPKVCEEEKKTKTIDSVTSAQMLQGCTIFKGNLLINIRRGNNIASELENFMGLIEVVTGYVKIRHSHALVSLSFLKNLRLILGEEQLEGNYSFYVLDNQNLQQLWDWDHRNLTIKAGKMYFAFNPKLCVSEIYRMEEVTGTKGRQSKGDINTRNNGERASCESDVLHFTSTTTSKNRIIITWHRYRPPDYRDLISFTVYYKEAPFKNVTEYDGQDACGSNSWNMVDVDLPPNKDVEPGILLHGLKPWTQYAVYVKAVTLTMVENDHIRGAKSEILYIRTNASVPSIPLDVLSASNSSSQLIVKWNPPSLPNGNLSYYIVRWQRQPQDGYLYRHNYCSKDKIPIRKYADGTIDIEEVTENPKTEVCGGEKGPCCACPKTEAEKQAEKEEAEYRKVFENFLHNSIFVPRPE
# Sequence of Insulin-like growth factor 1 receptor (Homo sapiens) (P08069 741-1367 limits assumed): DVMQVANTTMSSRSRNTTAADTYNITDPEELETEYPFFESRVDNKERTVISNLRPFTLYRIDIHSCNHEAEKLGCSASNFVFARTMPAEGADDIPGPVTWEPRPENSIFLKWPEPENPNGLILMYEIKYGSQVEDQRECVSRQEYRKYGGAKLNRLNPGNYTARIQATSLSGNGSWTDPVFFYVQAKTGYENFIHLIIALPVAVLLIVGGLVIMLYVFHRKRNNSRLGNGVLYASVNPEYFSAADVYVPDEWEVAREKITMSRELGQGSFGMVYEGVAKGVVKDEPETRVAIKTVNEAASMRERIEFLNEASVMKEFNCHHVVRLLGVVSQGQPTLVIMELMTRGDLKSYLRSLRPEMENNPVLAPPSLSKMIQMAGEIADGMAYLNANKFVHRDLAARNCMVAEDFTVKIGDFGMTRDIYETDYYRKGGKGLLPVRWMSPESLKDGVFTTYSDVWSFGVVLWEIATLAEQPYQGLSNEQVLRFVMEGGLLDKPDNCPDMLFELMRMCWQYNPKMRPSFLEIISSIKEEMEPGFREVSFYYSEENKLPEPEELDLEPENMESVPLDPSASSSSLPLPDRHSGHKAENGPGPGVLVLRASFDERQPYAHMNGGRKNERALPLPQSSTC
# [8] = target: Insulin-like growth factor 1 receptor (Homo sapiens) (UniProt P08069); conditions: at 10 µM
# [9] = target: T2, Protein kinase C zeta type (Homo sapiens) (UniProt Q05513); conditions: at 10 µM
# T2 sequence (whole entry): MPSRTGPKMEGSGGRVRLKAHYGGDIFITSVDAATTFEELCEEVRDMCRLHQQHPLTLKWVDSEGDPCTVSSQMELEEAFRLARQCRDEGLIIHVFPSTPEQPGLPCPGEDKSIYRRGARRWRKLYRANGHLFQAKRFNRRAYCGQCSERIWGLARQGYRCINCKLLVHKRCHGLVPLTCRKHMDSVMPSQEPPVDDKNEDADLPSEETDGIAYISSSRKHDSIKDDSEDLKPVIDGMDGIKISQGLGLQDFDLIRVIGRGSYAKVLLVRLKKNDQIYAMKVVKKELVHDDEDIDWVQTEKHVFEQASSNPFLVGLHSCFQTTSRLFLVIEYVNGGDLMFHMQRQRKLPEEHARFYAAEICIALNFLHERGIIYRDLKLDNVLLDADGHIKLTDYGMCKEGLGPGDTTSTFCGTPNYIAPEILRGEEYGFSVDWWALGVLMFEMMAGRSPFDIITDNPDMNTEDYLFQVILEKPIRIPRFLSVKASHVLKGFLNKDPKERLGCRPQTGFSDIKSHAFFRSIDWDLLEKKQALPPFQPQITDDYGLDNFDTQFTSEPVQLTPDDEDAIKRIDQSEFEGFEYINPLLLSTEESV
# [10] = target: Protein kinase C eta type (Homo sapiens) (UniProt P24723); conditions: at 1 µM
# Sequence of Protein kinase C eta type (Homo sapiens) (P24723 whole entry): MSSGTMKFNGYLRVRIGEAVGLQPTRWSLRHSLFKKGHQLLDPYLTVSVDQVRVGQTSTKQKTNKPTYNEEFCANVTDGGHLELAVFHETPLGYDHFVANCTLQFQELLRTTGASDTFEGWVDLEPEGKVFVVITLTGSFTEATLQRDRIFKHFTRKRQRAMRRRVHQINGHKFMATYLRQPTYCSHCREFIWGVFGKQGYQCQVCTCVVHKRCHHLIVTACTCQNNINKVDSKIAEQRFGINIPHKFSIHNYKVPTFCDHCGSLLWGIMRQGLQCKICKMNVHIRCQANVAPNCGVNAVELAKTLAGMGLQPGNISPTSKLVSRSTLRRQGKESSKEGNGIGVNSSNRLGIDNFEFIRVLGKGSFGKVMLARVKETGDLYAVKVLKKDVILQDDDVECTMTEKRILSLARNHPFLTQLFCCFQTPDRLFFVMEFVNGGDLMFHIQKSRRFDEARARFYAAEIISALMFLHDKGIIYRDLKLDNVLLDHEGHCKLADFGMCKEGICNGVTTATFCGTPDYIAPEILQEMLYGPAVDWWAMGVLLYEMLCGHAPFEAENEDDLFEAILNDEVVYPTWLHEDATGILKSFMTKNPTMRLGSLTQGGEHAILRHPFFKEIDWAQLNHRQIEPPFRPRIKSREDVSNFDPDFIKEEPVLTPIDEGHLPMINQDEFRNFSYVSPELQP
# [11] = target: Protein kinase C eta type (Homo sapiens) (UniProt P24723); conditions: at 10 µM
# [12] = target: Protein kinase C theta type (Homo sapiens) (UniProt Q04759); conditions: at 1 µM
# Sequence of Protein kinase C theta type (Homo sapiens) (Q04759 whole entry, looked up): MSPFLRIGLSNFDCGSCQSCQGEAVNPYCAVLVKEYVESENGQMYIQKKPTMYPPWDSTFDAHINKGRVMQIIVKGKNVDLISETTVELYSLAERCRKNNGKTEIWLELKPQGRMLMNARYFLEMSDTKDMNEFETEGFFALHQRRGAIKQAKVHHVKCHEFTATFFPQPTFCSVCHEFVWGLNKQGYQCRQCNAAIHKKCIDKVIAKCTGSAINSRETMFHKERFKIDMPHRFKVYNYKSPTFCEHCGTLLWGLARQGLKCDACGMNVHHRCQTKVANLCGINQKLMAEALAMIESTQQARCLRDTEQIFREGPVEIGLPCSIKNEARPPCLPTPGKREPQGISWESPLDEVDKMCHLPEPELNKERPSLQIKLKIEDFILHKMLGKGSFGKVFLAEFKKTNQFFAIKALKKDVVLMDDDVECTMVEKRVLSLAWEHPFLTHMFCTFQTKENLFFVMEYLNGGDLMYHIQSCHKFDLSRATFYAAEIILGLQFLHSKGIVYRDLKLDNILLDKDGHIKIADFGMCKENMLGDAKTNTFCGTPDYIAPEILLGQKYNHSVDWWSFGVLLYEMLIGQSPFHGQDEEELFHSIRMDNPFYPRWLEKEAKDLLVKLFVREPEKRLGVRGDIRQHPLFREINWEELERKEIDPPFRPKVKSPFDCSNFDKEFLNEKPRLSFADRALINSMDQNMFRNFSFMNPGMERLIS
# [13] = target: Protein kinase C theta type (Homo sapiens) (UniProt Q04759); conditions: at 10 µM
# [14] = target: T3, Protein kinase C iota type (Homo sapiens) (UniProt P41743); conditions: at 1 µM
# T3 sequence (whole entry): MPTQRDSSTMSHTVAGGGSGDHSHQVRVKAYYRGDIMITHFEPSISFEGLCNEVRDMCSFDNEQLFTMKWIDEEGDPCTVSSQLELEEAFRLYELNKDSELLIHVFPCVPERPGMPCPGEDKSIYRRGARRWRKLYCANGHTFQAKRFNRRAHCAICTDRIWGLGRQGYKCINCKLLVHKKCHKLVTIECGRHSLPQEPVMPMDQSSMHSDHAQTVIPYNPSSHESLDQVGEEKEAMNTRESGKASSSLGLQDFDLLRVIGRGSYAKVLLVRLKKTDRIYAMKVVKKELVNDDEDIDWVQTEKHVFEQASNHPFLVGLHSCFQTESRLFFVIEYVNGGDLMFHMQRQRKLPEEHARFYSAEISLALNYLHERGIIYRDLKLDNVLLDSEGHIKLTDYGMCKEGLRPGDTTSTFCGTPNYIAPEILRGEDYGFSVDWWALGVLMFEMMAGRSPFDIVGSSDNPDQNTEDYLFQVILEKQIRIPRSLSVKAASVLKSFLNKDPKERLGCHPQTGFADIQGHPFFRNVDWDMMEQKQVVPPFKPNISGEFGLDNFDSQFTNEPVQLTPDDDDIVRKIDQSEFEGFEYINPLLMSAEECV
# [15] = target: T3, Protein kinase C iota type (Homo sapiens); conditions: at 10 µM
# [16] = target: T4, Serine/threonine-protein kinase D1 (Homo sapiens) (UniProt Q15139); conditions: at 1 µM
# T4 sequence (whole entry): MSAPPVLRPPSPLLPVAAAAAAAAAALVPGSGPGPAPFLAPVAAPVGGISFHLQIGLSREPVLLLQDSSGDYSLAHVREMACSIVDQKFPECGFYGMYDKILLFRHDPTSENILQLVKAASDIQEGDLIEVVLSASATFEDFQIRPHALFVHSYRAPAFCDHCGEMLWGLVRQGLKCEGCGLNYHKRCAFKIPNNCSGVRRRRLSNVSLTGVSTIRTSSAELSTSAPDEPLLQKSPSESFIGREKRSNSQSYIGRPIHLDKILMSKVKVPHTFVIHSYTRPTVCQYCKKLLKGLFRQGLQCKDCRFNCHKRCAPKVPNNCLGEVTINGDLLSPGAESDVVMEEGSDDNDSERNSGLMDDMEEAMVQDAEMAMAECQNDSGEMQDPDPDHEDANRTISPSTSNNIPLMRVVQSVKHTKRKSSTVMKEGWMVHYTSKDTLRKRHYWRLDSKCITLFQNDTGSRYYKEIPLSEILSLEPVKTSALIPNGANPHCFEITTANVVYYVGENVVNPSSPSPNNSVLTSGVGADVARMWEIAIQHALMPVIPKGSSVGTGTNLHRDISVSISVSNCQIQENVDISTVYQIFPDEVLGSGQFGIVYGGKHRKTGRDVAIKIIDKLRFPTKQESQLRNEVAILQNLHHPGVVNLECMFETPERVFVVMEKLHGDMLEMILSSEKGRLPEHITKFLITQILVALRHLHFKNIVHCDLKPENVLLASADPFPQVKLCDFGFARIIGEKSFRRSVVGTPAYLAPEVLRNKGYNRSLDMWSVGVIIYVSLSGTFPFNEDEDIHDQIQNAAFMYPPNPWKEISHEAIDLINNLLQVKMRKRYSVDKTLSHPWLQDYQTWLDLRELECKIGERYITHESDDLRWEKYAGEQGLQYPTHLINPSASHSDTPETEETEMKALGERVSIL
# [17] = target: T4, Serine/threonine-protein kinase D1 (Homo sapiens); conditions: at 10 µM
# [18] = target: T5, Serine/threonine-protein kinase D2 (Homo sapiens) (UniProt Q9BZL6); conditions: at 1 µM
# T5 sequence (whole entry): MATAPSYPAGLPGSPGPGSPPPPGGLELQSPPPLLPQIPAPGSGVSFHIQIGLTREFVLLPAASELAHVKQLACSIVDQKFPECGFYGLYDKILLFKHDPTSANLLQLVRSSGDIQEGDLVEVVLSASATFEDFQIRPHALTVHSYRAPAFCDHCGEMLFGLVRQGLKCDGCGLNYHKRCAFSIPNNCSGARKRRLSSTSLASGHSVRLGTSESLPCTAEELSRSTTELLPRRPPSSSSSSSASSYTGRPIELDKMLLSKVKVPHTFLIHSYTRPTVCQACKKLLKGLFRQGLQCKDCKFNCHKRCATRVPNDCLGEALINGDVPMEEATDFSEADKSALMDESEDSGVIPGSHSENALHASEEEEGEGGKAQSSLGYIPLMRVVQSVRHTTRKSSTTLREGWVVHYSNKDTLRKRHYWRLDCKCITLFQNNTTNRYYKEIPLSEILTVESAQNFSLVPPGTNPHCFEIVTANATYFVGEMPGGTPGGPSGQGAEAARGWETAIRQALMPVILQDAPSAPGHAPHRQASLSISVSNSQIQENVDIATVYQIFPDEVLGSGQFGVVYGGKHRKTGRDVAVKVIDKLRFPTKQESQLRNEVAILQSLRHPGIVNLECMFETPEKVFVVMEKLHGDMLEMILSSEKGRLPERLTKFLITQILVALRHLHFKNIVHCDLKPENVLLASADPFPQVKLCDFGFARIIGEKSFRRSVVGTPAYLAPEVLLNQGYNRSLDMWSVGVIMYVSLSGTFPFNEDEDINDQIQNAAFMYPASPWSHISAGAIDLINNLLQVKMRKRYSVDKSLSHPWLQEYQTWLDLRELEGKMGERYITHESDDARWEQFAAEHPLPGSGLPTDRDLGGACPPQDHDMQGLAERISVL
# [19] = target: Homeodomain-interacting protein kinase 3 (Homo sapiens) (UniProt Q9H422); conditions: at 10 µM
# Sequence of Homeodomain-interacting protein kinase 3 (Homo sapiens) (Q9H422 whole entry, looked up): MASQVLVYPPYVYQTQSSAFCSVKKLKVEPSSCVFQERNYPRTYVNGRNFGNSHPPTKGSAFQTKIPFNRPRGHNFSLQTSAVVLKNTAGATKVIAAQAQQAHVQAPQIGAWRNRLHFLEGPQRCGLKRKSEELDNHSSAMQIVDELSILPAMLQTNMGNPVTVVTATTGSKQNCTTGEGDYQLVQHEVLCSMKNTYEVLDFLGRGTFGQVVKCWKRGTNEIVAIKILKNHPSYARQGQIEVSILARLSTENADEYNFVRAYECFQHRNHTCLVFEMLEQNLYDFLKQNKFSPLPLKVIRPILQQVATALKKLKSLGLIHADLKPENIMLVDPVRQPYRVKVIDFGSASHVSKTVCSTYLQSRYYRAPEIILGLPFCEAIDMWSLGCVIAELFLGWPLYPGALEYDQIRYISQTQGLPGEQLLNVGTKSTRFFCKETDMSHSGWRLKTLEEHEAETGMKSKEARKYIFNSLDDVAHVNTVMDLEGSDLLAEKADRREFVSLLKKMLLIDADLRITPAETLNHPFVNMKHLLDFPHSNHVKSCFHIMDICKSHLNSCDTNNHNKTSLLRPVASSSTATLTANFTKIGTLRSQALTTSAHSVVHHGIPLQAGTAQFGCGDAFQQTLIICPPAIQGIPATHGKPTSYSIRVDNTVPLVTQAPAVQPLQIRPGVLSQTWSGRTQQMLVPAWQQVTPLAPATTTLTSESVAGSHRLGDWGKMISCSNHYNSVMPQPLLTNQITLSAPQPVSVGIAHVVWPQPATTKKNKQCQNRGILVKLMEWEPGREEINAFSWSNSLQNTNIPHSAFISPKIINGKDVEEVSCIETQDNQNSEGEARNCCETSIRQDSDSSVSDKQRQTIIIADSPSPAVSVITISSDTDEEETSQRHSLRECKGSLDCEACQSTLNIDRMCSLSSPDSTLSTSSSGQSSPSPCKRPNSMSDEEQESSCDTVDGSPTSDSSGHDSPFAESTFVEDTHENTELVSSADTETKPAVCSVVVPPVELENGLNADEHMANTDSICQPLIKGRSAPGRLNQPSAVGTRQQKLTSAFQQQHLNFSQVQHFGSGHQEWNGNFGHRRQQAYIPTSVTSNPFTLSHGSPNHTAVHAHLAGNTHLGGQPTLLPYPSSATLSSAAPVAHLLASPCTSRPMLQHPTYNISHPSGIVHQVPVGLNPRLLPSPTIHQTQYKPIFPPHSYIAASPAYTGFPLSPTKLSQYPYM
# [20] = target: T5, Serine/threonine-protein kinase D2 (Homo sapiens); conditions: at 10 µM
compound,measurement,setting,value
Nc1ncnc2[nH]nc(Nc3ccc(F)cc3)c12,residual activity,[1],78%
same,residual activity,[2],53%
same,residual activity,[3],37%
same,residual activity,[4],16%
same,residual activity,[5],56%
same,residual activity,[6],11%
same,residual activity,[7],127%
same,residual activity,[8],94%
same,residual activity,[9],98%
same,residual activity,[10],110%
same,residual activity,[11],104%
same,residual activity,[12],107%
same,residual activity,[13],92%
same,residual activity,[14],113% (inactive)
same,residual activity,[15],109%
same,residual activity,[16],81%
same,residual activity,[17],64%
same,residual activity,[18],106%
CN(C)S(=O)(=O)c1ccc2c(c1)/C(=C/c1cc3c([nH]1)CCCC3)C(=O)N2,residual activity,[19],86%
same,residual activity,[1],127%
same,residual activity,[3],10%
same,residual activity,[4],10%
same,residual activity,[5],73%
same,residual activity,[6],74%
same,residual activity,[8],134%
same,residual activity,[12],93%
same,residual activity,[13],72%
same,residual activity,[14],99% (inactive)
same,residual activity,[15],114%
same,residual activity,[16],91%
N#Cc1c(NC(=O)c2cccc3ccccc23)sc2c1CCCC2,residual activity,[19],99%
same,residual activity,[1],82%
same,residual activity,[2],64%
same,residual activity,[3],63%
same,residual activity,[4],55%
same,residual activity,[7],136%
same,residual activity,[8],128%
same,residual activity,[9],100%
same,residual activity,[10],91%
same,residual activity,[11],92%
same,residual activity,[16],92%
same,residual activity,[17],83%
same,residual activity,[20],93%
O=C(O)/C=C/c1cc(Br)c(Br)c(Br)c1Br,residual activity,[19],54%
same,residual activity,[1],79%
same,residual activity,[2],71%
same,residual activity,[3],59%
same,residual activity,[4],48%
same,residual activity,[5],107%
same,residual activity,[6],106%
same,residual activity,[9],88%
same,residual activity,[10],100%
same,residual activity,[11],79%
same,residual activity,[12],100%
same,residual activity,[13],90%
same,residual activity,[14],96% (inactive)
same,residual activity,[15],100%
same,residual activity,[16],109%
same,residual activity,[17],64%
same,residual activity,[18],102%
same,residual activity,[20],97%
